Data from publication PMC5540273 (PLoS ONE, 2017).

Experiments:
Details in all cases: concentration: 1 μM, replicates: in singlicate; n = 1
IRAK4 = system: IRAK4
ITK = system: ITK
[1] = system: JAK1(JH1domain-catalytic)
[2] = system: JAK1(JH2domain-pseudokinase)
[3] = system: JAK2(JH1domain-catalytic)
[4] = system: JAK3(JH1domain-catalytic)
JNK1 = system: T1, JNK1
T1 construct: gene MAPK8

JNK2 = system: T2, JNK2
T2 construct: gene MAPK9

JNK3 = system: T3, JNK3
T3 construct: gene MAPK10

KIT-autoinhibited = system: KIT-autoinhibited
KIT = system: KIT
LATS1 = system: LATS1
LATS2 = system: LATS2
LCK = system: LCK
LIMK1 = system: LIMK1
LIMK2 = system: LIMK2
LKB1 = system: T4, LKB1
T4 construct: gene STK11

LOK = system: T5, LOK
T5 construct: gene STK10

LRRK2 = system: LRRK2
LTK = system: LTK
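Also: KINOMEscan kinase panel screen.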

| SMILES | %Inh (IRAK4) [%] | %Inh (ITK) [%] | %Inh [1] [%] | %Inh [2] [%] | %Inh [3] [%] | %Inh [4] [%] | %Inh (JNK1) [%] | %Inh (JNK2) [%] | %Inh (JNK3) [%] | %Inh (KIT-autoinhibited) [%] | %Inh (KIT) [%] | %Inh (LATS1) [%] | %Inh (LATS2) [%] | %Inh (LCK) [%] | %Inh (LIMK1) [%] | %Inh (LIMK2) [%] | %Inh (LKB1) [%] | %Inh (LOK) [%] | %Inh (LRRK2) [%] | %Inh (LTK) [%] |
| --- | --- | --- | --- | --- | --- | --- | --- | --- | --- | --- | --- | --- | --- | --- | --- | --- | --- | --- | --- | --- |
| O=C1NC(=O)C(N2CCc3ccccc32)=C1c1ccccc1Cl [SB-373598] | 7 | 10 | 3 | 0 | 0 | 40 | 7 | 6 | 5 | 0 | 2 | 0 | 19 | 35 | 21 | 15 | 2 | 10 | 0 | 99.1 |
| Cn1ccc2ncnc(Oc3ccc(NC(=O)Nc4ccccc4)cc3)c21 | 17 | 0 | 0 | 39 | 2 | 21 | 22 | 0 | 0 | 57 | 100 | 16 | 13 | 20 | 1 | 1 | 0 | 94.8 | 24 | 0 |
| Cc1nnc(-c2ccc3occ(-c4ccc(S(C)=O)cc4)c3c2)[nH]1 (centres unmarked) | 0 | 13 | 3 | 90.4 | 11 | 22 | 3 | 26 | 45 | 11 | 20 | 19 | 0 | 46 | 0 | 0 | 23 | 98.7 | 0 | 0 |
| Cc1c(Cn2ccn3c(=O)cc(N4CCOCC4)nc23)cccc1C(F)(F)F [GSK2289044] | 0 | 5 | 83 | 0 | 0 | 0 | 3 | 6 | 3 | 0 | 10 | 0 | 13 | 7 | 0 | 0 | 10 | 0 | 0 | 0 |
| Fc1cccc(COc2nnc(-c3ccc4c(c3)CCO4)o2)c1 | 5 | 23 | 0 | 10 | 0 | 5 | 6 | 0 | 0 | 0 | 3 | 0 | 0 | 0 | 0 | 0 | 16 | 0 | 4 | 0 |
| C[C@@H]1CCCCN1c1cc(-c2ccc3c(N)n[nH]c3c2)nc(N)n1 [GSK2258759] | 0 | 0 | 8 | 0 | 0 | 0 | 0 | 10 | 0 | 0 | 4 | 23 | 14 | 0 | 0 | 19 | 0 | 0 | 0 | 0 |
| Cn1ccc2ncnc(Oc3ccc(Nc4nc5ccccc5[nH]4)cc3)c21 | 0 | 3 | 8 | 0 | 0 | 0 | 0 | 0 | 0 | 0 | 77 | 0 | 0 | 0 | 0 | 0 | 3 | 93.7 | 0 | 0 |
| COc1cc2ncn(-c3cc(OCC4CCCO4)c(C(N)=O)s3)c2cc1OC (centres unmarked) [GSK204607] | 0 | 5 | 0 | 0 | 1 | 0 | 0 | 17 | 7 | 0 | 16 | 0 | 10 | 7 | 0 | 16 | 0 | 96.9 | 0 | 11 |
| Cc1cc(-c2ccc3c(c2)CC[C@@H](N[C@@H](C)c2ccccc2)C3)cnc1N.Cl [GW412617] | 71 | 18 | 12 | 46 | 34 | 0 | 36 | 3 | 4 | 0 | 60 | 0 | 0 | 34 | 0 | 0 | 0 | 0 | 33 | 0 |
| COC(=O)c1c(-c2ccccc2)c2cc(OC)ccc2c(=O)n1Cc1ccccc1 | 10 | 9 | 10 | 0 | 0 | 0 | 66 | 68 | 85 | 6 | 93.3 | 31 | 0 | 0 | 0 | 0 | 8 | 9 | 0 | 11 |
